# Data as given in paper PMC11006913.
# How the values were obtained:
# Assay in all cases: PBM; 200 nM protein, PBS
# Settings in all cases: dsDNA, one strand shown
# [1] = biological target: CRX (Homo sapiens, UniProt O43186 26-111)
# [2] = biological target: CRX (Homo sapiens, UniProt O43186 26-111, E42D)
# [3] = biological target: CRX (Homo sapiens, UniProt O43186 26-111, R41L)
# CRX (Homo sapiens, UniProt O43186 26-111, R41L), sequence (O43186 26-111 R41L): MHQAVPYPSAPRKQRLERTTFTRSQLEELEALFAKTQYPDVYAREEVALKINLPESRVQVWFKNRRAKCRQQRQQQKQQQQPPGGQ
# CRX (Homo sapiens, UniProt O43186 26-111, E42D), sequence (O43186 26-111 E42D): as the sequence (O43186 26-111 R41L) above, with L16R, E17D counted along it
# CRX (Homo sapiens, UniProt O43186 26-111), sequence (O43186 26-111): as the sequence (O43186 26-111 R41L) above, with L16R counted along it
sequence,measurement,setting,value
CAGGCTAG,binding signal,[1],"8.3 upbm affinity estimate (log intensity, higher = more binding, comparable within an allelic series)"
same,binding signal,[2],"8.21 upbm affinity estimate (log intensity, higher = more binding, comparable within an allelic series)"
same,binding signal,[3],"8.16 upbm affinity estimate (log intensity, higher = more binding, comparable within an allelic series)"
GGAGACCC,binding signal,[1],"8.12 upbm affinity estimate (log intensity, higher = more binding, comparable within an allelic series)"
same,binding signal,[2],"8.25 upbm affinity estimate (log intensity, higher = more binding, comparable within an allelic series)"
same,binding signal,[3],"8.36 upbm affinity estimate (log intensity, higher = more binding, comparable within an allelic series)"
GAATAAAC,binding signal,[1],"10 upbm affinity estimate (log intensity, higher = more binding, comparable within an allelic series)"
same,binding signal,[2],"9.83 upbm affinity estimate (log intensity, higher = more binding, comparable within an allelic series)"
same,binding signal,[3],"9.51 upbm affinity estimate (log intensity, higher = more binding, comparable within an allelic series)"
GAAATCCA,binding signal,[1],"10.7 upbm affinity estimate (log intensity, higher = more binding, comparable within an allelic series)"
same,binding signal,[2],"10.4 upbm affinity estimate (log intensity, higher = more binding, comparable within an allelic series)"
same,binding signal,[3],"10.6 upbm affinity estimate (log intensity, higher = more binding, comparable within an allelic series)"
CCGATCAG,binding signal,[1],"9.74 upbm affinity estimate (log intensity, higher = more binding, comparable within an allelic series)"
same,binding signal,[2],"9.63 upbm affinity estimate (log intensity, higher = more binding, comparable within an allelic series)"
same,binding signal,[3],"9.48 upbm affinity estimate (log intensity, higher = more binding, comparable within an allelic series)"
GCAACCGC,binding signal,[1],"8.47 upbm affinity estimate (log intensity, higher = more binding, comparable within an allelic series)"
same,binding signal,[2],"8.38 upbm affinity estimate (log intensity, higher = more binding, comparable within an allelic series)"
same,binding signal,[3],"8.34 upbm affinity estimate (log intensity, higher = more binding, comparable within an allelic series)"
GGTCGAAC,binding signal,[1],"8.09 upbm affinity estimate (log intensity, higher = more binding, comparable within an allelic series)"
same,binding signal,[2],"8.11 upbm affinity estimate (log intensity, higher = more binding, comparable within an allelic series)"
same,binding signal,[3],"8.1 upbm affinity estimate (log intensity, higher = more binding, comparable within an allelic series)"
ACACGCCC,binding signal,[1],"8.11 upbm affinity estimate (log intensity, higher = more binding, comparable within an allelic series)"
same,binding signal,[2],"8.24 upbm affinity estimate (log intensity, higher = more binding, comparable within an allelic series)"
same,binding signal,[3],"8.26 upbm affinity estimate (log intensity, higher = more binding, comparable within an allelic series)"
CCTCGCCC,binding signal,[1],"8.43 upbm affinity estimate (log intensity, higher = more binding, comparable within an allelic series)"
same,binding signal,[2],"8.52 upbm affinity estimate (log intensity, higher = more binding, comparable within an allelic series)"
same,binding signal,[3],"8.44 upbm affinity estimate (log intensity, higher = more binding, comparable within an allelic series)"
CGATAATC,binding signal,[1],"12.8 upbm affinity estimate (log intensity, higher = more binding, comparable within an allelic series)"
same,binding signal,[2],"12.7 upbm affinity estimate (log intensity, higher = more binding, comparable within an allelic series)"
same,binding signal,[3],"12.7 upbm affinity estimate (log intensity, higher = more binding, comparable within an allelic series)"
ATAACCCC,binding signal,[1],"10.6 upbm affinity estimate (log intensity, higher = more binding, comparable within an allelic series)"
same,binding signal,[2],"10.4 upbm affinity estimate (log intensity, higher = more binding, comparable within an allelic series)"
same,binding signal,[3],"10.2 upbm affinity estimate (log intensity, higher = more binding, comparable within an allelic series)"
AAGTAATA,binding signal,[1],"10.4 upbm affinity estimate (log intensity, higher = more binding, comparable within an allelic series)"
same,binding signal,[2],"10.3 upbm affinity estimate (log intensity, higher = more binding, comparable within an allelic series)"
same,binding signal,[3],"10.1 upbm affinity estimate (log intensity, higher = more binding, comparable within an allelic series)"
GACGCTAC,binding signal,[1],"8.4 upbm affinity estimate (log intensity, higher = more binding, comparable within an allelic series)"
same,binding signal,[2],"8.38 upbm affinity estimate (log intensity, higher = more binding, comparable within an allelic series)"
same,binding signal,[3],"8.27 upbm affinity estimate (log intensity, higher = more binding, comparable within an allelic series)"
AGATAATC,binding signal,[1],"12.9 upbm affinity estimate (log intensity, higher = more binding, comparable within an allelic series)"
same,binding signal,[2],"12.7 upbm affinity estimate (log intensity, higher = more binding, comparable within an allelic series)"
same,binding signal,[3],"12.7 upbm affinity estimate (log intensity, higher = more binding, comparable within an allelic series)"
AGCACCAG,binding signal,[1],"8.33 upbm affinity estimate (log intensity, higher = more binding, comparable within an allelic series)"
same,binding signal,[2],"8.39 upbm affinity estimate (log intensity, higher = more binding, comparable within an allelic series)"
same,binding signal,[3],"8.39 upbm affinity estimate (log intensity, higher = more binding, comparable within an allelic series)"
AGAATCCC,binding signal,[1],"10.2 upbm affinity estimate (log intensity, higher = more binding, comparable within an allelic series)"
same,binding signal,[2],"10 upbm affinity estimate (log intensity, higher = more binding, comparable within an allelic series)"
same,binding signal,[3],"10.1 upbm affinity estimate (log intensity, higher = more binding, comparable within an allelic series)"
GATTATCC,binding signal,[1],"12.9 upbm affinity estimate (log intensity, higher = more binding, comparable within an allelic series)"
same,binding signal,[2],"12.9 upbm affinity estimate (log intensity, higher = more binding, comparable within an allelic series)"
same,binding signal,[3],"12.8 upbm affinity estimate (log intensity, higher = more binding, comparable within an allelic series)"
AAATCCAA,binding signal,[1],"11.2 upbm affinity estimate (log intensity, higher = more binding, comparable within an allelic series)"
same,binding signal,[2],"11 upbm affinity estimate (log intensity, higher = more binding, comparable within an allelic series)"
same,binding signal,[3],"11 upbm affinity estimate (log intensity, higher = more binding, comparable within an allelic series)"
CGTTCTAC,binding signal,[1],"8.44 upbm affinity estimate (log intensity, higher = more binding, comparable within an allelic series)"
same,binding signal,[2],"8.39 upbm affinity estimate (log intensity, higher = more binding, comparable within an allelic series)"
same,binding signal,[3],"8.27 upbm affinity estimate (log intensity, higher = more binding, comparable within an allelic series)"
ACTGCTGG,binding signal,[1],"8.37 upbm affinity estimate (log intensity, higher = more binding, comparable within an allelic series)"
same,binding signal,[2],"8.49 upbm affinity estimate (log intensity, higher = more binding, comparable within an allelic series)"
same,binding signal,[3],"8.37 upbm affinity estimate (log intensity, higher = more binding, comparable within an allelic series)"
AGGCATAA,binding signal,[1],"10.3 upbm affinity estimate (log intensity, higher = more binding, comparable within an allelic series)"
same,binding signal,[2],"10.1 upbm affinity estimate (log intensity, higher = more binding, comparable within an allelic series)"
same,binding signal,[3],"9.78 upbm affinity estimate (log intensity, higher = more binding, comparable within an allelic series)"
GTAGCAAC,binding signal,[1],"8.55 upbm affinity estimate (log intensity, higher = more binding, comparable within an allelic series)"
same,binding signal,[2],"8.49 upbm affinity estimate (log intensity, higher = more binding, comparable within an allelic series)"
same,binding signal,[3],"8.42 upbm affinity estimate (log intensity, higher = more binding, comparable within an allelic series)"
